# Several values for one entry are separate records, joined by “and”; a condition that tells them apart may be missing. Identical values can stand only once. Inconclusive results are not listed. A structure can be active in one record and inactive in another. Activity calls are given as the source filed them. How the source made its calls, unless noted: active means hit-call score of the fitted dose curve at least 0.9, where 1 is the maximum; inactive means score below 0.9.
# Experiments:
# [1] = CCTE_Shafer_MEA_dev_per_network_spike_spike_percent: CCTE's Neural Network Formation Assay for Percent of Spikes in a Network Spike, Shafer Lab (AID 2284054)
# In short: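 Read-out: percent of spikes falling in a 0.05 s window at network-spike peak, from spontaneous MEA recordings on days 5, 7, 9 and 12; trapezoidal AUC; loss of signal versus DMSO. Rat cortical cultures, compound present throughout.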
# [2] = CCTE_Shafer_MEA_dev_LDH: CCTE's Lactate Dehydrogenase Assay for Cytotoxicity in the Neural Network Formation Assay, Shafer Lab (AID 2284068; active means hit-call score of the fitted dose curve at least 0.9, where 1 is the maximum;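 further: exposure for twelve days from plating with re-dosing on DIV 5 and 9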)
# In short: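 Cytotoxicity companion to network-formation recordings: rat cortical neurons received compound over 12 days of development, re-dosed at DIV 5 and 9 feeds. Viability was inferred from LDH enzyme activity relative to DMSO.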
# [3] = CCTE_Shafer_MEA_dev_AB: CCTE's Alamar Blue Assay for Cytotoxicity in the Neural Network Formation Assay, Shafer Lab (AID 2284083; active means hit-call score of the fitted dose curve at least 0.9, where 1 is the maximum;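 further: twelve days of exposure from plating with re-dosing on DIV 5 and 9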)
# In short: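 Fluorescent resazurin reduction serves as the viability read-out, with DMSO as negative control and baseline. Cells were primary rat cortical neurons grown on MEA plates and dosed from day 0 to day 12, treatment renewed on DIV 5 and 9.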
# [4] = CCTE_Shafer_MEA_dev_mutual_information_norm: CCTE's Neural Network Formation Assay for Mutual Information Normalization, Shafer Lab (AID 2284091);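 on AC50: mutual information between electrodes summarised as area under curve across four recording days; potency is for a decrease in mutual information relative to DMSO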
# In short: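 Neurons from rat cortex were seeded at 1.5 x 10^5 cells/well onto PEI-coated MEAs in a laminin drop, then exposed to compound from day 0 for twelve days. Network recordings on four days gave mutual information, summarised by AUC relative to DMSO.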
# [5] = CCTE_Shafer_MEA_dev_correlation_coefficient_mean: CCTE's Neural Network Formation Assay for Mean Correlation Coefficient, Shafer Lab (AID 2284093);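 on AC50: well mean pairwise spike train correlation integrated as AUC over recording days 5 to 12; potency fitted for loss of correlation relative to DMSO vehicle wells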
# In short: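 Read-out: well-mean correlation coefficient of spike trains between electrode pairs, collapsed over four recording days as trapezoidal area-under-the-curve. Developing rat cortical neuron networks grown on MEAs received test chemical continuously from plating.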
# [6] = CCTE_Mundy_HCI_Cortical_Synap_Neur_Matur_NeuriteSpotCountPerNeuriteLength: CCTE's Synaptogenesis and Neurite Maturation Assay in rat cortical cells for Neurite Spot Count per Neurite Length, Mundy Lab (AID 2284210)
# In short: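 Read-out: synaptophysin puncta counted along MAP2-stained neurites, normalised to neurite length, by automated high-content imaging. Rat cortical cells; AraC DIV 5; chemical dosing DIV 7; termination DIV 12. DMSO baseline.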
# [7] = CCTE_Mundy_HCI_Cortical_Synap_Neur_Matur_BPCount: CCTE's Synaptogenesis and Neurite Maturation Assay in rat cortical cells for Branch Point Count, Mundy Lab (AID 2284211)
# In short: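 In this multiplexed morphology assay, cortical cells from rat receive chemicals at DIV 7 and are fixed at DIV 12, then immunostained and imaged; branch points are counted, with DMSO as baseline.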
# [8] = CCTE_Mundy_HCI_Cortical_NOG_NeuriteCount: CCTE's Neurite Outgrowth Assay in rat cortical cells for Neurite Count, Mundy Lab (AID 2284212);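 further: cells fixed about two days after chemical exposure began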
# In short: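 Rat cortical primary cells; compound added 2 h post-plating, 1/10 dilution of working solution. Anti-betaIII-tubulin/AF488 ICC; ArrayScan neurite count vs DMSO.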
# [9] = CCTE_Mundy_HCI_Cortical_NOG_NeuriteLength: CCTE's Neurite Outgrowth Assay in rat cortical cells for Neurite Length, Mundy Lab (AID 2284213);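 on AC50: neurites imaged about 48 to 50 h after chemical exposure began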
# In short: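 First, rat primary cortical cells were plated and, 2 h later, given test chemical as a 1/10 dilution. Finally, βIII-tubulin immunostaining enabled automated imaging of neurite length.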
# [10] = CCTE_Mundy_HCI_Cortical_Synap_Neur_Matur_NeuriteLength: CCTE's Synaptogenesis and Neurite Maturation Assay in rat cortical cells for Neurite Length, Mundy Lab (AID 2284214)
# In short: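 DMSO-normalised neurite length, from high-content imaging of anti-MAP2-stained rat cortical cells fixed at DIV 12. Glia were suppressed with AraC (DIV 5) before chemical exposure from DIV 7.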
# [11] = CCTE_Mundy_HCI_Cortical_Synap_Neur_Matur_NeuriteSpotCountPerNeuron: CCTE's Synaptogenesis and Neurite Maturation Assay in rat cortical cells for Neurite Spot Count per Neuron Count, Mundy Lab (AID 2284215)
# In short: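 Synapse density is scored as synaptophysin spots along neurites per neuron in fixed rat cortical neurons, measured at DIV 12 after chemical dosing at DIV 7. DMSO is the negative control and activity baseline.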
# DIO3 (gene 1735) = assay: CCTE_GLTED_hDIO3: CCTE's human Deiodinase 3 (DIO3) Inhibition Assay, Great Lakes Toxicology and Ecology Division (GLTED) Lab (AID 2284055; active means hit-call score of the fitted dose curve at least 0.9, where 1 is the maximum;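 further: potency is for inhibition seen as loss of released iodide signal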)
# In short: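 Steps: incubate adenovirus-produced hDIO3 with chemical for 3 hours; detect freed iodide via cerium-arsenic Sandell-Kolthoff colorimetry; compare with DMSO baseline.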
# [12] = UKN5_HCS_SBAD2_cell_viability: Viability Assessment in the University of Konstanz (UKN) Leist Lab Neurite Outgrowth Assay in human iPSC-derived immature Dorsal Root Ganglia Neurons (UKN5) (AID 2284056)
# In short: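 iPSC-derived immature peripheral neurons (SBAD2) seeded on Matrigel with CHIR99021, SU5402 and DAPT, dosed 1 h later for 24 h. Viability from Hoechst H-33342 and calcein-AM live staining, high-content imaging; bidirectional fit versus DMSO.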
# [13] = UKN5_HCS_SBAD2_neurite_outgrowth: University of Konstanz (UKN) Leist Lab Neurite Outgrowth Assay in human iPSC-derived immature Dorsal Root Ganglia Neurons (UKN5) (AID 2284070); conditions: actives raise or lower the signal
# In short: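 Neurite outgrowth is quantified as calcein-AM-labelled neurite area in human iPSC-derived peripheral neurons treated for 24 h, starting 1 h after plating in medium with CHIR99021 (1.5 uM), SU5402 (5 uM) and DAPT (5 uM).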
# [14] = UKN2_HCS_IMR90_neural_migration: University of Konstanz (UKN) Leist Lab Neural Crest Cell Migration Assay in human induced IMR90 Pluripotent Stem Cells (UKN2) (AID 2284204); conditions: actives raise or lower the signal
# In short: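 Stopper-exclusion migration (cMINC), human iPSC-derived neural crest cells; N2-S + EGF/FGF; compound added 24 h post-stopper removal, 24 h exposure. Readout: calcein-AM/Hoechst 30 min, HCS fluorescence imaging; bidirectional fitting, DMSO baseline.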
# [15] = UKN4_HCS_LUHMES_neurite_outgrowth: University of Konstanz (UKN) Leist Lab Neurite Outgrowth Assay in human LUHMES cells (UKN4) (AID 2284206); conditions: actives raise or lower the signal
# In short: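 Neurite area in dopaminergic-model LUHMES neurons is measured by high-content imaging of calcein-AM after 24 h treatment starting shortly after day-2 replating; Hoechst staining tracks viability.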
# [16] = IUF_NPC1b_proliferation_BrdU_72hr: Leibniz Research Institute for Environmental Medicine (IUF) 72-hour Neural Progenitor Cell Bromodeoxyuridine (BrdU) Proliferation Assay (NPC1b) (AID 2284207)
# In short: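 Luminescent BrdU ELISA measured DNA synthesis during the last 16 h of a 72 h exposure of primary human neural progenitor spheres grown with EGF and FGF. Signal was fitted relative to DMSO controls.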
# [17] = IUF_NPC1a_proliferation_area_72hr: Leibniz Research Institute for Environmental Medicine (IUF) 72-hour Neural Progenitor Cell Proliferation Area Assay (NPC1a) (AID 2284208)
# In short: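 Proliferation is scored as sphere area gain in primary human fetal neural progenitors treated for 72 h in EGF/FGF-containing medium. Viability, LDH and BrdU readouts come from the same wells.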
# [18] = IUF_NPC1_viability_72hr: Viability Assessment at 72 hours in the Leibniz Research Institute for Environmental Medicine (IUF) Neural Progenitor Cell Proliferation Assay (NPC1) (AID 2284209)
# In short: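 Three-day continuous exposure of human neural progenitor spheres under EGF/FGF-driven proliferation; cell viability scored by alamar blue signal versus DMSO.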
# [19] = CCTE_Shafer_MEA_acute_AB: CCTE's Alamar Blue Assay for Cytotoxicity in the Neural Acute Assay, Shafer Lab (AID 2284069; active means hit-call score of the fitted dose curve at least 0.9, where 1 is the maximum;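 further: active compounds lower the viability signal compared with DMSO wells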)
# In short: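 Metabolic activity in chemically exposed rat cortical neurons (MEA cultures, day 13/15 post-plating) measured via CellTiter Blue resazurin reduction, 544/590 nm fluorescence; fitted relative to DMSO, with signal loss indicating reduced viability.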
structure (smiles),measurement,setting,value
N[C@H]1C(O)O[C@H](CO)[C@H](O)[C@@H]1O (some centres not stated),AC50,[1],27.4 µM (active)
same,AC50,[2],15 µM (active)
same,AC50,[3],2.98 µM (active)
same,outcome,[4],inactive
same,AC50,[5],25.4 µM (active)
same,outcome,[6],inactive
same,outcome,[7],inactive
same,outcome,[8],inactive
same,outcome,[9],inactive
same,outcome,[10],inactive
same,outcome,[11],inactive
O=C(C=Cc1ccccc1)OCc1ccccc1,AC50,DIO3 (gene 1735),5.5 µM (active)
O=S1(=O)OC(c2ccc(O)cc2)(c2ccc(O)cc2)c2ccccc21,AC50,DIO3 (gene 1735),100 µM (active)
Nc1ncn([C@@H]2O[C@H](CO)[C@@H](O)[C@H]2O)c(=O)n1,AC50,[1],4.31 µM (active)
same,outcome,[1],inactive
same,outcome,[12],inactive
same,AC50,[2],5.16 µM (active)
same,outcome,[2],inactive
same,AC50,[13],10 µM (active)
same,AC50,[3],5 nM (active) and 15 µM (active)
same,AC50,[4],1.39 µM (active)
same,outcome,[4],inactive
same,AC50,[5],2.91 µM (active)
same,outcome,[5],inactive
same,outcome,[14],inactive
same,AC50,[15],13 µM (active)
same,AC50,[16],0.253 µM (active)
same,outcome,[17],inactive
same,outcome,[18],inactive
same,outcome,[6],inactive
same,outcome,[7],inactive
same,outcome,[8],inactive
same,AC50,[9],7.87 µM (active)
same,outcome,[9],inactive
same,outcome,[10],inactive
same,outcome,[11],inactive
CC=CC(F)(F)C(F)(F)C(F)(F)F,AC50,[1],3.82 µM (active)
same,outcome,[4],inactive
same,AC50,[5],3.71 µM (active)
CC=C1CC2C=CC1C2 (configuration not stated),AC50,DIO3 (gene 1735),47.9 µM (active)
Cc1ccc(N/N=c2\c(=O)cc/c(=N/Nc3ccc(S(=O)(=O)O)cc3)c2=O)c(C)c1,AC50,DIO3 (gene 1735),114 µM (active)
Oc1ccc(Cl)cc1Cc1cc(Cl)ccc1O,AC50,DIO3 (gene 1735),57.3 µM (active)
CO[Si](OC)(OC)c1ccccc1,outcome,[19],inactive
O=S(=O)(O)c1ccccc1C=Cc1ccc(-c2ccc(C=Cc3ccccc3S(=O)(=O)O)cc2)cc1,AC50,DIO3 (gene 1735),100 µM (active)
CC/C=C\C/C=C\C/C=C\CCCCCCCC(=O)O,AC50,DIO3 (gene 1735),13.1 µM (active)
CCCCCCCC/C=C\CCCCCCCC(=O)O,AC50,DIO3 (gene 1735),29.8 µM (active)
CCCCCCCC/C=C\CCCCCCCC(=O)OCCO,AC50,DIO3 (gene 1735),14 µM (active)

# — PubChem BioAssay (EPA / NIEHS)
